The values that follow come from PubChem BioAssay.

The subject of experiment [1] is XIP peptide (Xip251-270) binding. Kind of experiment: XIP fragment 251-270 binding compounds – biochemical, small-molecule microarray, fluorescence 635/667 nm, 0.1 µg/mL protein, primary screen (AID 1182). The following applies: fluorescent protein binding, 635 nm, higher = more signal, called active from +8 up or from −8 down.
The test system of the next experiment is XIP peptide (Xip251-270). Put plainly: compounds binding XIP fragment 251-270 – biochemical, small-molecule microarray, fluorescence 635/667 nm, 0.5 µg/mL protein, primary screen (AID 1183). The conditions noted are these: fluorescence 635 nm, higher = more signal.
Experiment [2] can be described thus: blood-stage malaria parasite viability loss – strain 3D7, DAPI fluorescence, 100 nL, primary screen (AID 1184).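 Further: parasites grown inside human red blood cells in medium with human serum.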 The conditions noted are these: P. falciparum 3D7 growth, 3 d, higher = more signal.
In experiment [3] the target is Homeobox protein Hox-A13 (Mus musculus) (UniProt Q62424). Kind of experiment: disruptors of Hoxa13 oligonucleotide interaction – biochemical, fluorescence polarization, labeled oligonucleotide, primary screen (AID 1185). The following applies: Hoxa13:DNA binding, 15 min, higher = more signal, called active from +8 up or from −8 down.
Chain of Homeobox protein Hox-A13 (Mus musculus) (Q62424 whole entry, looked up): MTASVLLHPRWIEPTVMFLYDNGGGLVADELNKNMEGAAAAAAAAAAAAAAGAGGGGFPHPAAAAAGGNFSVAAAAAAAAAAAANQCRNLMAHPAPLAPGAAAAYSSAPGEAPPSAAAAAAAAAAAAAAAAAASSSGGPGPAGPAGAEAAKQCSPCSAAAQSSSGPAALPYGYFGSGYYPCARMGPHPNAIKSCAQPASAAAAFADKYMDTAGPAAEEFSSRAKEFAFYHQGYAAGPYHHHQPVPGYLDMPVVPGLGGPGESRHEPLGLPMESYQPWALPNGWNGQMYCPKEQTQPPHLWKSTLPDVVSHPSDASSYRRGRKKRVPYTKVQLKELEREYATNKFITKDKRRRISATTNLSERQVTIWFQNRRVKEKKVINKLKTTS
The nature of experiment [4]: blockers of DNA damage checkpoint Chk1 activation – imaging, HeLa, hydroxyurea, phospho-Chk1 antibody, percent positive cells, primary screen (AID 1186). The following applies: hydroxyurea-induced phospho-Chk1 immunofluorescence imaging, higher = more signal.
Experiment [5] can be described thus: blockers of DNA damage checkpoint Chk1 activation – imaging, HeLa, hydroxyurea, phospho-Chk1 nuclear intensity, primary screen (AID 1187). The conditions noted are these: hydroxyurea-induced phospho-Chk1 immunofluorescence imaging, higher = more signal.

The source made the active and inactive calls. Unless noted, how the calls were made is not given here.

For the compound `C=CCNC(=O)[C@H]1[C@@H]2C(=O)O[C@@H](c3ccccc3)[C@@H](c3ccccc3)N2[C@@H](c2ccc(O)cc2)[C@]12C(=O)Nc1ccc(C#CC3=CCCCC3)cc12`, the composite z-score is 0.542 (inactive) in experiment [1] and 0.785 with XIP peptide (Xip251-270). For the same compound, the z-score was -0.51 in experiment [2], 0.771 (inactive) in experiment [3], -0.354 (inactive) in experiment [4] and -0.217 (inactive) in experiment [5].
For the compound `O=c1cccc(-c2ccccc2C(F)(F)F)o1`, the results for the composite z-score (in experiment [1]; with XIP peptide (Xip251-270)) were -0.808 (inactive) and -0.597, respectively. Further, the z-score was 1.58 in experiment [2], -1.43 (inactive) in experiment [3], -0.968 (inactive) in experiment [4] and -1.66 (inactive) in experiment [5].
With `C=CC[C@]1(C(=O)NCc2ccccc2)COC(c2ccc(OCCCO)cc2)=N1`, the composite z-score in experiment [1] was -0.398 (inactive); in the experiment with XIP peptide (Xip251-270), 0.779. Besides, the z-score is -0.823 in experiment [2], -4.86 (inactive) in experiment [3], -0.059 (inactive) in experiment [4] and -0.0405 (inactive) in experiment [5].
As to `CC(C)CNC(=O)[C@@]1(C)c2ccccc2C(=O)N(Cc2cc(F)cc(C(F)(F)F)c2)[C@H]1c1ccc(CO)cc1`, the composite z-score is 2.74 (inactive) in experiment [1] and 0.467 with XIP peptide (Xip251-270). In addition, the z-score in experiment [2] was -0.586; in experiment [3] it was -3.51 (inactive); in experiment [4], -0.143 (inactive); in experiment [5] it was 0.0394 (inactive).
As for `COCCOC(=O)N1C(=O)[C@@]2(c3cc(C#CCC(C(=O)OC)C(=O)OC)ccc31)[C@H](c1ccc(OCCO)cc1)N1[C@H](c3ccccc3)[C@H](c3ccccc3)OC(=O)[C@H]1[C@@H]2C(=O)N1CCCCCCC1`, the composite z-score in experiment [1] was 0.836 (inactive); with XIP peptide (Xip251-270), 0.523. Moreover, the z-score in experiment [2] is -2.09; in experiment [3], -15.5 (active); in experiment [4] it was -0.181 (inactive); in experiment [5], 0.106 (inactive).
`CC[C@H](C)C(=O)O[C@H]1CC[C@]2(C)C3=C(CCC2C1(C)C)[C@]1(C)CC[C@H]([C@H](C)CCCC(C)C)[C@@]1(C)CC3` (stereo not given in full): the figures for the composite z-score (in experiment [1]; in the experiment on XIP peptide (Xip251-270)) were 0.146 (inactive) and -0.273, respectively. Further, the z-score in experiment [2] was 0.231; in experiment [3], -1.34 (inactive); in experiment [4] it was -0.719 (inactive); in experiment [5], -0.829 (inactive).
`C=CCC(OC(C)=O)[C@@H]1[C@@H](N(Cc2ccc(-c3ccccc3)cc2)C(=O)c2ccc(-c3ccccc3)cc2)c2cc(OCCCO)ccc2N1C(=O)c1ccc2ccccc2n1` (stereo not given in full): the figures for the composite z-score (in experiment [1]; in the experiment with XIP peptide (Xip251-270)) were -0.649 (inactive) and 0.119, respectively. The z-score was -0.273 in experiment [2], -0.983 (inactive) in experiment [3], 0.0922 (inactive) in experiment [4] and 0.352 (inactive) in experiment [5].
Turning to `C=CCC(OC(C)=O)[C@@H]1[C@@H](N(Cc2ccc(-c3cccc(C(F)(F)F)c3)o2)C(=O)c2cccc3ccccc23)c2cc(OCCCO)ccc2N1C(=O)c1ccc2ccccc2n1` (stereo not given in full), the composite z-score in experiment [1] is -0.279 (inactive); with XIP peptide (Xip251-270) it was -0.0301. Besides, the z-score in experiment [2] was -2.15; in experiment [3], -2.09 (inactive); in experiment [4], -0.131 (inactive); in experiment [5], 0.228 (inactive).
As to `CCCC[C@H]1OB(O)C[C@H]2C1=C(C)C[C@H]1C(=O)C=CC(=O)[C@H]12`, the figures for the composite z-score (in experiment [1]; in the experiment on XIP peptide (Xip251-270)) were 0.656 (inactive) and 0.229, respectively. In addition, the z-score was -0.0202 in experiment [2], -6.4 (inactive) in experiment [3], 0.217 (inactive) in experiment [4] and -0.0819 (inactive) in experiment [5].
Regarding `CCCCC(O)C1C=CC2C(=O)NC(=O)C2N1Nc1ccccn1` (stereo not given), the results for the composite z-score (in experiment [1]; in the experiment with XIP peptide (Xip251-270)) were -0.634 (inactive) and 0.146, respectively. Also, the z-score in experiment [2] is 0.993; in experiment [3], -1.21 (inactive); in experiment [4], 0.846 (inactive); in experiment [5] it was 0.318 (inactive).
As for `CO[C@H]1O[C@H](CO)[C@@H](OC(=O)Nc2ccc(C(F)(F)F)cc2)[C@H](OC(=O)Nc2ccccc2-c2ccccc2)[C@H]1OC(=O)Nc1ccccc1-c1ccccc1`, the composite z-score in experiment [1] was 0.844 (inactive); in the experiment with XIP peptide (Xip251-270) it was 0.701. In addition, the z-score is -1.8 in experiment [2], -3.72 (inactive) in experiment [3], 0.83 (inactive) in experiment [4] and 0.784 (inactive) in experiment [5].
For the compound `COc1ccc([Si](C)(C)[C@H]2[C@H](CCn3cc([C@H](O)c4ccccc4)nn3)O[C@@]3(C(=O)N(C)c4c(Br)cc(C)cc43)[C@@H]2C)cc1`, the composite z-score in experiment [1] is 0.424 (inactive); in the experiment on XIP peptide (Xip251-270), 0.586. The z-score was -2.41 in experiment [2], -2.54 (inactive) in experiment [3], -0.66 (inactive) in experiment [4] and -0.0953 (inactive) in experiment [5].
`C=CCC(OC(C)=O)[C@@H]1[C@@H](N(Cc2ccc(-c3cccc(C(F)(F)F)c3)o2)C(=O)Cc2ccc(OC)cc2)c2cc(OCCCO)ccc2N1C(=O)c1ccc2ccccc2n1` (stereo not given in full): the composite z-score was -0.155 (inactive) in experiment [1] and -0.118 with XIP peptide (Xip251-270). The z-score in experiment [2] is -2.2; in experiment [3] it was -2.25 (inactive); in experiment [4] it was 0.401 (inactive); in experiment [5] it was 0.966 (inactive).
Consider `CC(=O)c1ccc(C(O)C2C=CC3C(=O)NC(=O)C3N2Nc2ccc(Cl)cc2Cl)cc1` (stereo not given), for which the composite z-score in experiment [1] is 0.187 (inactive); with XIP peptide (Xip251-270), 0.02. For the same compound, the z-score in experiment [2] was -0.677; in experiment [3], -5.84 (inactive); in experiment [4], 0.173 (inactive); in experiment [5], 0.588 (inactive).
On to `CN(C)C(=O)[C@@]1(CCS(=O)(=O)c2ccccc2)N=C(c2ccc(OCCCO)cc2)O[C@H]1c1ccccc1N=[N+]=[N-]`, for which the composite z-score in experiment [1] was 0.266 (inactive); in the experiment with XIP peptide (Xip251-270) it was 0.723. The z-score in experiment [2] is -2.56; in experiment [3] it was -5.61 (inactive); in experiment [4] it was -0.268 (inactive); in experiment [5], -0.701 (inactive).
